# Reference: PubChem BioAssay (NCI)
# This is part of a sample that, as a whole, favours compounds with a hit. Of some 83,000 tested, about 20% had one in any assay.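 Note: values are percent growth. 100 is the growth of untreated cells, values between 100 and 0 indicate rising inhibition; between -100 and 0 indicates cell death.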 Calls of active or inactive are those of the source. Rule for the calls: active = growth percent below 10; inactive = the rest.
# Tested on: K-562 leukemia
# Test: NCI-60 one-dose screen, 48 h (100 = growth as untreated, 0 = no growth, -100 = all killed)
# Conditions: 10 µM unless noted
row,Structure (SMILES),growth
1,COc1cc2oc(-c3cccc(NC(=O)c4cc(N)ccc4Cl)c3)cc(=O)c2c(OC)c1OC,83.7% (inactive)
2,CC(C)(C)n1cc(-c2ccnc(NCCCNS(=O)(=O)c3cccc(F)c3)n2)c(-c2ccc(Cl)c(O)c2)n1,59% (inactive)
3,COc1cccc2cc(-c3cc4ccccc4[nH]3)/c(=N\NC(=O)c3ccc(Cl)cc3)oc12,22.1% (inactive)
4,Nc1nc(Nc2ccccc2SSc2ccccc2Nc2nc(N)nc(-c3ccc4ccccc4c3)n2)nc(-c2ccc3ccccc3c2)n1,69.7% (inactive)
5,O=C(CN1CCN(c2cc(=O)n(-c3ccccc3)c3ccccc23)CC1)Nc1nc(-c2ccccc2)cs1,22.4% (inactive)
6,CC(Nc1c(C#N)cnc2ccc(-c3cnc(N)nc3)cc12)c1ccccc1 (centres undefined),22.5% (inactive)
7,CC(=O)Nc1cccc(Nc2nc(N[C@H](C)c3ccccc3)c3ccccc3n2)c1,5.94% (active)
8,CNC1CCc2c(sc(NC(=O)c3ccc(C(C)(C)C)cc3)c2C(N)=O)C1 (centres undefined),-10% (active)
9,COc1cc(OC)cc(C(=O)Nc2cccc(C#Cc3cccc4[nH]nc(N)c34)c2)c1,8.84% (active)
10,COc1c(N2CC3CCCNC3C2)c(F)cc2c(=O)c(C(=O)N/N=C/c3ccccc3)cn(C3CC3)c12 (centres undefined),54.1% (inactive)
11,COc1ccccc1-n1cc(C#N)c(N)c1C(=O)c1ccc(Br)cc1,20.1% (inactive)
12,Nc1nc(-c2cccc([N+](=O)[O-])c2)c(N=Nc2ccccc2)s1,32.8% (inactive)
13,COc1ccc(-c2nc3ccc(-c4nnc(SCC(=O)Nc5ccc(C(=O)/C=C/c6ccc(Cl)cc6)cc5)o4)cc3[nH]2)cc1,93.9% (inactive)
14,CCCCCCCn1cc2c(NCCc3ccccc3)ncnc2n1,88.6% (inactive)
15,COc1ccc(-c2nc3cc(Cl)c(Cl)cc3n2CC(=O)N=Nc2c(O)[nH]c3ccc(OC)cc23)cc1,49.2% (inactive)
16,CN1CCN(Cc2ccc(NC(=O)c3cncc(C#Cc4cnn5cccnc45)c3)cc2C(F)(F)F)CC1,-11.5% (active)
17,Cc1cc(C)c(N2C(=O)CC(Nc3ccc(Cl)cc3Cl)C2=O)c(C)c1 (centres undefined),102% (inactive)

row,Structure (SMILES),growth
1,CC(=O)Nc1cccc(Nc2nc(N[C@@H](C)c3ccccc3)c3ccccc3n2)c1,-19% (active)
2,COc1cc(-c2nn(C(C)(C)C)cc2-c2ccnc(NCCCNS(=O)(=O)c3cccc(F)c3)n2)ccc1Cl,33.4% (inactive)
3,NC(=O)c1cccc(-n2ccc3cc(NC(=O)Nc4ccc(N5CCOCC5)c(C(F)(F)F)c4)ccc32)n1,-22.9% (active)
4,O=S(=O)(Nc1cccc2ccccc12)c1ccc(-c2cnc(C3CC3)o2)cc1,8.55% (active)
5,CCOC(=O)c1c(N)c(C#N)cn1-c1cc(OC)c(OC)c(OC)c1,105% (inactive)
6,COc1ccc([C@H]2c3[nH]c4ccccc4c3C[C@H]3C(=O)N(C4CCN(Cc5c(Cl)cccc5Cl)CC4)CC(=O)N23)c(OC)c1,92.7% (inactive)
7,COc1ccc2c(c1)c(-c1cc(N)n3nc(-c4cn(C)c5ccc(OC)cc45)cc3n1)cn2C,-16.6% (active)
8,COc1cc2c(cc1OC)C(Sc1ccc(C)cc1)c1c(nc(N)c(C#N)c1N)O2 (centres undefined),4.48% (active)
9,C[C@@H](Nc1c(C#N)cnc2ccc(-c3cnc(Cl)c(NS(C)(=O)=O)c3)cc12)c1ccccc1,15.3% (inactive)
10,Cc1ccc(NC(=O)N[C@@H](Cc2cc(F)cc(F)c2)C(=O)NC2C(=O)N3C[C@H](O)C[C@H]3C(=O)N3CCCC[C@H]3C(=O)N[C@@H](CO)C(=O)N3C[C@H](C)C[C@H]3C(=O)O[C@H]2C)c(F)c1 (some centres undefined),27.9% (inactive)
11,O=C(NCc1ncc[nH]1)c1ccc(-c2nc3ccc4[nH]ncc4c3c3c2CCCC3)cc1,14.7% (inactive)
12,CCO/C=N/C1=C(C#N)C(c2ccc(F)cc2)c2sc3c(C)cccc3c2O1 (centres undefined),10.4% (inactive)
13,c1cn2c(ccc3nc(-c4cn[nH]c4)c4c(c32)CCCC4)n1,85.6% (inactive)
14,O=c1[nH]c2ccccc2cc1CSc1ccccc1Nc1nccc(-c2ccc(Cl)cc2)n1,94.7% (inactive)
15,Cn1ccnc1C(=O)/C=C/c1ccc(NC(=O)c2c(F)c(F)c(F)c(F)c2F)cc1,80.7% (inactive)
16,Cc1noc(C)c1CSc1nc2ccccc2n1-c1ccccc1,88.6% (inactive)
17,Cn1cc(CNc2nc3ccc(OC/C(=C/F)CN)cc3o2)ccc1=O,93.8% (inactive)
